# Experimental data as given in PubChem BioAssay AID1851 (National Center for Advancing Translational Sciences (NCATS), 2009).
# Hit rate of the full screen: of about 16,000 compounds, about 2,600 (16%) were called active. About 20% were inconclusive and are not listed. A selection follows. Unmarked numbers belong to inactive results. The call rests on the fitted dose curve; in most records, active means well fitted curve in the direction sought with a large enough effect; inconclusive means small, poorly fitted or top-dose-only effect, or effect the other way; inactive means no such curve, though single readings can be large or run the other way.
# Target: Cytochrome P450 2D6 (Homo sapiens) (UniProt P10635)
# Assay: Cytochrome panel assay with activity outcomes
# Conditions: recombinant CYP, pro-luciferin dealkylation, luminescence, p450-cyp2d6; series mostly up to 57.1 µM; activity, negative = inhibition: at the top concentration
# On the % scale 0 is the no-effect control and ±100 the full control effect.
# Sequence of Cytochrome P450 2D6 (Homo sapiens) (P10635 whole entry, looked up): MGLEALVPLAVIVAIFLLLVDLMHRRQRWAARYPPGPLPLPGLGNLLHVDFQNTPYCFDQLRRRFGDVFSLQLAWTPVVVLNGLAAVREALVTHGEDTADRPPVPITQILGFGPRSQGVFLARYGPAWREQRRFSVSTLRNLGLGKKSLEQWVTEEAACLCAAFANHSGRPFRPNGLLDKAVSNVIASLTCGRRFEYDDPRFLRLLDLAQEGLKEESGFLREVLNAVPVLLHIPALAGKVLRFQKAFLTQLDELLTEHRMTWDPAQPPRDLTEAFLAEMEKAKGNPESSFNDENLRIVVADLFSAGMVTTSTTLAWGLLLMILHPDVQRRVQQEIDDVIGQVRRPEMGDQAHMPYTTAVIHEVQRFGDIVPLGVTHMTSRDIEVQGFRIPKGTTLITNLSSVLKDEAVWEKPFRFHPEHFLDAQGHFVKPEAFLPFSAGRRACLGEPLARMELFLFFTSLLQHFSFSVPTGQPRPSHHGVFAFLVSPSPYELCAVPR
Compound,"activity, negative = inhibition",AC50
CN1CCN(c2ncc3nc(-c4ccc(Cl)cc4)c(=O)n(Cc4cccs4)c3n2)CC1,-9.03%,
CC(=O)CC(=O)[C@@]1(O)CC[C@@H]2[C@@H]3C=C(C)C4=CC(=O)CC[C@@H]4[C@H]3CC[C@]21C,1.91% [at 25.6 µM],
C=CCCC(=O)Nc1nc(C)c(-c2csc(Nc3ccc(Cl)cc3)n2)s1,,17.8 µM (active)
Cn1cccc1C(=O)N1CCC2(CC1)CN(c1ccccn1)C2,-8.72%,
Cc1ccc(CNC(=O)Cc2csc(Nc3nc(=S)[nH]c4ccccc34)n2)cc1,-28.3%,
Cc1ccccc1CS(=O)(=O)CCC(=O)NCCCN1CCN(c2ccccc2F)CC1,,3.55 µM (active)
COc1cc(C2C(C(=O)OCCC#N)=C(C)NC3=C2S(=O)(=O)c2ccccc23)cc(OC)c1OC (centres undefined),-6.84%,
Cc1cc(C)cc(NC(=O)CCc2nc3ccccc3[nH]2)c1,-11.3%,
O=C(NNS(=O)(=O)c1ccccc1)c1cccnc1,14.2% [at 11.4 µM],
CSC(=NC#N)N1CCN(c2ccc(Cl)cc2)CC1,,0.316 µM (active)
Cc1noc(C)c1-c1ccc2ncnc(NC3CCNCC3)c2c1,-0.394%,
C[C@]12CC[C@H]3c4ccc(OC[C@H]5CO5)cc4CC[C@H]3[C@H]1CC[C@@H]2O,-13.3% [at 11.4 µM],
Cc1nc2ncnn2c(C)c1CCC(=O)NCc1ccccc1,-10.6%,
Cc1ccc(SCCNC(=O)c2ccccc2)cc1,-18.3%,
CO[C@@H]1COC(=O)C/C=C\[C@H](C)[C@H](OC)COC(=O)[C@H]2CCCN2C(=O)C/C=C\[C@H]1C,6.57% [at 11.4 µM],
C/C(=N\NC(=O)C1CC1c1ccccc1)c1cccs1 (centres undefined),-24.3%,
COc1ccc(-c2nc3cnc(N4CCN(C)CC4)nc3n(Cc3cccs3)c2=O)cc1,4.42%,
Cn1c(=O)[nH]c(=O)c2c1nc(NCCCO)n2CCCc1ccccc1,-3.72%,
COC(=O)N1CCC2(CCN(Cc3cc(C(F)(F)F)cc(C(F)(F)F)c3)CC2)CC1,,10 µM (active)
COc1ccc2c(Cl)cc(NC(=S)Nc3ccccc3)nc2c1,-18.8% [at 11.4 µM],

Compound,"activity, negative = inhibition",AC50
Cc1ccc(-c2csc(C(C#N)=C3CCCC3)n2)cc1,-8.56%,
Cc1cc(C(=O)CSC(=S)SC(C)(C)C)ccc1Cl,-0.319% [at 11.4 µM],
CC(C)N=c1cc2n(-c3ccc(Cl)cc3)c3ccccc3nc-2cc1Nc1ccc(Cl)cc1,,2.51 µM (active)
O=C(OC1CCN(c2ncc(C(F)(F)F)cc2Cl)CC1)c1cccc(C(F)(F)F)c1,-3.01%,
COC(=O)c1cc(/C=C/c2ccccc2)on1,8.93%,
COc1ccc(NC(=O)c2cccs2)c([N+](=O)[O-])c1,-10%,
Cc1cc(-c2ccccc2)[nH]c(=O)c1S(=O)(=O)c1ccc(Cl)cc1,-13.2%,
COc1cccc(-c2cncnc2N(C)Cc2ccco2)c1,,12.6 µM (active)
Cc1cccc(CNc2ncncc2-c2ccccc2C)c1,,3.98 µM (active)
Cc1cc([N+](=O)[O-])c(C)c(Br)c1C,-1.18% [at 11.4 µM],
Cc1ccc(CS(=O)(=O)CCC(=O)NCCCN2CCCC2)cc1,-24.2%,
O=S(=O)(c1cccc2cnccc12)N1CCNCC1,-11.8%,
COc1ccccc1C1/C(=C(/O)c2ccccc2)C(=O)C(=O)N1CCO (centres undefined),10.7%,
CCS(=O)(=O)N1CCC(C(=O)NCc2ccccc2OC)CC1,-5.28%,
C[N+](C)(C)CC(=O)O,3.71%,
COCCNC(=O)c1cc(-c2cccc(OC)c2)on1,-14.9%,
Cc1cc(C)c(NC(=O)C[C@H](CC(=O)O)c2cccc3ccccc23)c(C(=O)N2CCC3(CCCC3)CC2)c1,5.85%,
Cc1ccccc1CS(=O)(=O)Cc1ccc(C(=O)NCc2cccnc2)o1,,10 µM (active)
COC(=O)c1cc(Br)c(=O)n(CCc2ccc(O)cc2)c1,10.4%,
Cc1nc(NC(N)=S)sc1C(=O)Nc1ccccc1,23.2%,

Compound,"activity, negative = inhibition",AC50
COc1ccc(-c2nc(-c3cccc(C)c3)nc(N3CCN(C)CC3)c2C#N)cc1,-4.97%,
Oc1ccc2ccccc2c1Cc1c(O)ccc2ccccc12,3.09% [at 11.4 µM],
CC[C@H]1CC[C@H]2[C@@H]3CC=C4C[C@H](OC(C)=O)[C@@H](N)C[C@@]4(C)[C@H]3CC[C@@]12C,-4.19% [at 11.4 µM],
O=C1C2=CC[C@@H]3C(=O)N(c4ccc(F)cc4F)C(=O)[C@H]3[C@H]2[C@H](O)[C@H]2O[C@H]12,6.42% [at 11.4 µM],
O=C(c1cc(Cl)c(=O)n(Cc2ccc(Cl)cc2)c1)N1CCOCC1,-10.6%,
O=C(N/N=C/c1ccc(Cl)cc1)Nc1ccccc1,2.13%,
CC[C@H](C(=O)c1cccs1)C(O)(C(F)(F)F)C(F)(F)F,,3.16 µM (active)
CCOC(=O)CN1N=C(/C=C/c2ccc(C)cc2)CCC1=O,-3.19%,
CCCCCCCCCCCCCCCC(=O)C(F)(F)F,-3.23%,
O=C1C[C@H](c2ccccc2)[C@@H](c2ccc(Br)cc2)O1,-20.8% [at 11.4 µM],
CCc1ncc(CO)n1Cc1cccc2ccccc12,-6.66% [at 11.4 µM],
CCOc1ccccc1/C=C(\C#N)C(N)=O,1.77% [at 11.4 µM],
OC[C@@H]1O[C@@H](O)[C@H](N=Cc2ccc3c(c2)OCO3)[C@@H](O)[C@@H]1O,0.161% [at 11.4 µM],
CC/C(O)=C(\C#N)c1nnc2n1CCCCC2,-19.9%,
CCc1ccccc1NC(=O)CSc1nc(-c2ccccc2)nn1C(=O)c1cccc([N+](=O)[O-])c1,,10 µM (active)
C/C(C[n+]1ccccc1)=N\N=C(N)N,6.81% [at 11.4 µM],
NC(N)=N[C@H](CCC(=O)O)C(=O)O,0.897%,
C/C(CC(=O)NCc1ccco1)=N\NC(=O)Cc1cccc2ccccc12,-5.5%,
CS(=O)(=O)Nc1cccc(-c2nc(NCc3cccnc3)c3ccccc3n2)c1,,20 µM (active)
